# From PubChem BioAssay (EPA / NIEHS)
# Values joined by “and” are separate entries in the source; they are usually repeats but may differ in a detail not shown here. Identical values can stand only once. Records with an inconclusive call do not appear. A structure can be active in one record and inactive in another. Active and inactive are the calls of the source. Rule for the calls, unless noted: active = hit-call score of the fitted dose curve at least 0.9, where 1 is the maximum; inactive = score below 0.9.
# Tests used:
# [1] = CCTE_Shafer_MEA_dev_firing_rate_mean: CCTE's Neural Network Formation Assay for Mean Firing Rate, Shafer Lab (AID 2284031);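 note: curve fitted for loss of firing so AC50 reflects decreased mean firing rate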
# Procedure, shortened: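 Primary rat cortical neurons on 48-well MEA plates, exposed from plating day 0 with dosing renewed on DIV 5 and 9. Mean well firing rate over active electrodes, recorded days 5, 7, 9, 12, summarised as trapezoidal AUC.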
# [2] = CCTE_Shafer_MEA_dev_per_burst_spike_percent: CCTE's Neural Network Formation Assay for Percent of Spikes in a Burst, Shafer Lab (AID 2284032);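 note: fitted as a decrease in burst spike percentage below DMSO baseline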
# Procedure, shortened: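 Rat primary cortical neurons on 16-electrode MEA wells, dosed from plating day 0 for 12 days with renewal on DIV 5 and 9; spikes-in-bursts percentage averaged over bursting electrodes, collapsed as AUC across days 5, 7, 9, 12; loss direction versus DMSO.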
# [3] = CCTE_Shafer_MEA_dev_active_electrodes_number: CCTE's Neural Network Formation Assay for Number of Active Electrodes, Shafer Lab (AID 2284040; active = hit-call score of the fitted dose curve at least 0.9, where 1 is the maximum;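 note: potency for loss of active electrodes versus DMSO so lower counts are hits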)
# Procedure, shortened: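 Primary rat cortical neurons on 16-electrode MEA wells, exposed from day 0 through day 12 with compound renewed at DIV 5 and 9 feeds. Active electrodes (mean firing ≥5 spikes/min) counted at DIV 5, 7, 9, 12; trapezoidal AUC across days, loss-of-signal versus DMSO.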
# [4] = CCTE_Shafer_MEA_dev_burst_rate: CCTE's Neural Network Formation Assay for Burst Rate, Shafer Lab (AID 2284042);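 note: potency for loss of burst rate below DMSO control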
# Procedure, shortened: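 Exposure ran continuously over 12 days of network development in rat cortical cultures, with compound refreshed during full media changes on DIV 5 and 9. Single-electrode bursts per recording time, well-mean over active electrodes, trapezoidal AUC across days 5–12, fitted downward relative to DMSO.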
# [5] = CCTE_Shafer_MEA_dev_burst_duration_mean: CCTE's Neural Network Formation Assay for Mean Burst Duration, Shafer Lab (AID 2284045)
# Procedure, shortened: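 Primary rat cortical neurons on PEI-coated 16-electrode MEA wells, exposed from plating through day 12 with compound renewed at DIV 5 and 9; spontaneous activity recorded days 5, 7, 9, 12. Well-mean burst duration collapsed as trapezoidal AUC, fitted for loss versus DMSO.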
# [6] = CCTE_Shafer_MEA_dev_interburst_interval_mean: CCTE's Neural Network Formation Assay for Mean Interburst Interval, Shafer Lab (AID 2284046);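 note: well-mean interburst interval of bursting electrodes as AUC over four recording days; curve fitted for decrease in interburst interval relative to DMSO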
# Procedure, shortened: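 Primary rat cortical neurons on PEI-coated 48-well MEA plates (laminin added with cells at plating) (16 electrodes/well), exposed from plating day 0 with renewal at DIV 5 and 9. Mean inter-burst interval averaged over bursting electrodes, AUC across days 5, 7, 9, 12; DMSO baseline.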
# [7] = CCTE_Shafer_MEA_dev_inter_network_spike_interval_mean: CCTE's Neural Network Formation Assay for Mean Inter-network Spike Interval, Shafer Lab (AID 2284047)
# Procedure, shortened: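 Mean time between consecutive network-spike peaks, recorded extracellularly (adaptive spike detection) on DIV 5, 7, 9 and 12, summarized as trapezoidal AUC. Rat cortical cultures on MEAs dosed continuously days 0–12, re-dosed at feeds; loss-of-signal fit relative to DMSO.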
# [8] = CCTE_Shafer_MEA_dev_network_spike_number: CCTE's Neural Network Formation Assay for Number of Network Spikes, Shafer Lab (AID 2284048);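 note: synchronized bursts across electrodes counted on days 5 7 9 12 and integrated as AUC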;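 for AC50: fit as a loss of signal meaning fewer network spikes than DMSO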
# Procedure, shortened: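 Primary rat cortical neurons were seeded at 1.5 x 10^5 cells/well on PEI-coated 16-electrode MEA wells with laminin, exposed from plating day 0, compound renewed at DIV 5 and 9. Network spikes were recorded on days 5, 7, 9, 12 and summarized as trapezoidal AUC versus DMSO.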
# [9] = CCTE_Shafer_MEA_dev_network_spike_peak: CCTE's Neural Network Formation Assay for Mean Number of Electrodes in Network Spike, Shafer Lab (AID 2284049);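 note: fitted for loss of signal meaning fewer electrodes in network spikes than DMSO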
# Procedure, shortened: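 Continuous 12-day exposure of rat cortical cultures, starting at plating, on MEA plates. Endpoint: electrodes participating in network-spike peaks, AUC across DIV 5–12, DMSO as negative control.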
# [10] = CCTE_Shafer_MEA_dev_spike_duration_mean: CCTE's Neural Network Formation Assay for Mean Spike Duration, Shafer Lab (AID 2284051);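 note: mean network spike duration pooled as area under curve over DIV 5 to 12 recordings; potency for a decrease in mean network spike duration versus DMSO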
# Procedure, shortened: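 Spontaneous activity was recorded on days 5, 7, 9 and 12 from rat cortical cultures grown on microelectrode arrays and dosed continuously from day 0, with media and compound renewed after the DIV 5 and 9 recordings. Network-spike duration was collapsed by area under the curve.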
# [11] = CCTE_Shafer_MEA_dev_per_network_spike_spike_number_mean: CCTE's Neural Network Formation Assay for Mean Number of Spikes in a Network Spike, Shafer Lab (AID 2284053);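 note: fitted as decrease in spikes per network spike relative to DMSO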
# Procedure, shortened: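 Mean spike count within each network spike, taken in a 0.05 s window at its peak, was recorded on days 5, 7, 9 and 12 and integrated as trapezoidal area under the curve. Rat cortical cultures on MEA plates received continuous compound from day 0, refreshed at medium changes on DIV 5 and 9.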
# [12] = CCTE_Shafer_MEA_dev_LDH: CCTE's Lactate Dehydrogenase Assay for Cytotoxicity in the Neural Network Formation Assay, Shafer Lab (AID 2284068; active = hit-call score of the fitted dose curve at least 0.9, where 1 is the maximum;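 note: exposure for twelve days from plating with re-dosing on DIV 5 and 9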)
# Procedure, shortened: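 Primary rat cortical neurons were cultured on PEI-coated MEA plates and exposed from plating through day 12, with compound renewed at medium changes on DIV 5 and 9. LDH activity was read spectrophotometrically; loss of signal versus DMSO indicates reduced viability.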
# [13] = CCTE_Shafer_MEA_dev_AB: CCTE's Alamar Blue Assay for Cytotoxicity in the Neural Network Formation Assay, Shafer Lab (AID 2284083; active = hit-call score of the fitted dose curve at least 0.9, where 1 is the maximum;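 note: resazurin reduction fluorescence as viability of cultured neurons; twelve days of exposure from plating with re-dosing on DIV 5 and 9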)
# Procedure, shortened: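 Resazurin fluorescence, relative to DMSO, gauges viability after twelve days of exposure that began at plating of rat cortical neurons (1.5 x 10^5 cells/well, 48-well MEA); treatment renewed with full medium exchange on DIV 5 and 9.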
# [14] = IUF_NPC1b_proliferation_BrdU_72hr: Leibniz Research Institute for Environmental Medicine (IUF) 72-hour Neural Progenitor Cell Bromodeoxyuridine (BrdU) Proliferation Assay (NPC1b) (AID 2284207)
# Procedure, shortened: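 hNPC spheres (primary, GW 16-19 fetal cortex), single sphere/well, EGF+FGF medium; 72 h compound, no renewal; BrdU pulse last 16 h; luminescent ELISA; activity vs DMSO baseline; growth-factor withdrawal as positive control.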
# [15] = IUF_NPC1a_proliferation_area_72hr: Leibniz Research Institute for Environmental Medicine (IUF) 72-hour Neural Progenitor Cell Proliferation Area Assay (NPC1a) (AID 2284208)
# Procedure, shortened: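 Single 0.25–0.35 mm human fetal neural progenitor spheres in proliferation medium with EGF and FGF, exposed 72 h from plating without renewal at 37C, pH 7.2-7.6. Sphere area growth measured by automated phase-contrast imaging, relative to DMSO.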
# [16] = IUF_NPC1_viability_72hr: Viability Assessment at 72 hours in the Leibniz Research Institute for Environmental Medicine (IUF) Neural Progenitor Cell Proliferation Assay (NPC1) (AID 2284209)
# Procedure, shortened: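 Single spheres (0.25-0.35 mm) of human fetal cortex-derived neural progenitor cells were grown in proliferation medium with EGF and FGF at 37C and 5% CO2. They were exposed for 72 h without renewal, and viability was read by alamar blue resorufin fluorescence.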
smiles,measurement,setting,value
CN(C)CCCn1cc(C2=C(c3c[nH]c4ccccc34)C(=O)NC2=O)c2ccccc21,AC50,[1],1.97 µM (active) [middle of 4 runs]
same,AC50,[2],4.52 µM (active) and 2.95 µM (active) and 5 µM (active)
same,AC50,[3],4.2 µM (active) [middle of 4 runs]
same,AC50,[4],1.61 µM (active) [middle of 4 runs]
same,outcome,[5],inactive
same,outcome,[6],inactive
same,outcome,[7],inactive
same,AC50,[8],264 nM (active) and 467 nM (active) and 1.58 µM (active)
same,outcome,[8],inactive
same,AC50,[9],3.8 µM (active) and 3.08 µM (active) and 5 µM (active)
same,AC50,[10],6.41 µM (active) and 5 µM (active) and 3.28 µM (active)
same,AC50,[11],1.61 µM (active) and 2.57 µM (active) and 5 µM (active)
same,AC50,[12],7.97 µM (active)
same,AC50,[13],7.86 µM (active) [middle of 4 runs]
same,AC50,[14],0.263 µM (active)
same,AC50,[15],11.6 µM (active)
same,outcome,[16],inactive
